Measured values reported in PubChem BioAssay (Tox21).
Results filed as inconclusive are left out. Active and inactive are the calls of the source. Unless noted, the call rests on the fitted dose curve; in most records, active means well fitted curve in the direction sought with a large enough effect in the repeat runs; inconclusive means weak or mixed curves; inactive means no such curve, though single readings can be large; an effect the other way counts as inactive or inconclusive.

Key:
[1] = biological target: Luciferin 4-monooxygenase (Photinus pyralis) (UniProt P08659); assay: qHTS assay to identify small molecule inhibitors of firefly luciferase (AID 1224835); further: series mostly up to about 120 µM; nearly all actives have a fitted effect of over 25% in size
Method in brief: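 Inhibition of purified Photinus luciferase is measured by luminescence. Substrate levels (D-luciferin, ATP) sit at their KM values. Each compound is tested in a concentration series.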

[2] = qHTS assay to identify small molecule agonists of the constitutive androstane receptor (CAR) signaling pathway - cell viability counter screen (AID 1224836); further: nearly all actives have a fitted effect of over 45% in size; further: potency means the concentration at half of the fitted maximal effect; on viability change, negative = cytotoxic: series mostly up to about 92 µM
Method in brief: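 HepG2 cells stably carrying hCAR and a CYP2B6-2.2kb reporter; 15-concentration compounds plus PK11195 (final 0.75 uM), 23 hr at 37 C/5% CO2. Viability read by CellTiter-Fluor fluorescence.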

[3] = qHTS assay to identify small molecule antagonists of the constitutive androstane receptor (CAR) signaling pathway - cell viability counter screen (AID 1224837); further: nearly all actives have a fitted effect of over 45% in size; further: potency means the concentration at half of the fitted maximal effect; on activity change, negative = cytotoxicity: series mostly up to about 92 µM
Method in brief: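 Counter screen run in HepG2-CYP2B6-hCAR cells: 4 hr settle, compound titration (15 concentrations) with 50 nM CITCO, 23 hr at 37 C/5% CO2, CellTiter-Fluor fluorescence.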

[4] = biological target: Nuclear receptor subfamily 1 group I member 3 (Homo sapiens) (UniProt Q14994); assay: qHTS assay to identify small molecule antagonists of the constitutive androstane receptor (CAR) signaling pathway (AID 1224838);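 further: HepG2 cells stably expressing hCAR with CYP2B6 luciferase reporter stimulated by CITCO; nearly all actives have a fitted effect of over 40% in size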
Method in brief: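 Cell line: HepG2 double-stable for hCAR and CYP2B6-2.2kb reporter. Agonist: CITCO, 50 nM final. Compounds: 15 concentrations, 24 h, 37 C. Detection: ONE-Glo luminescence.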

[5] = biological target: Thyrotropin receptor (Homo sapiens) (UniProt P16473); assay: qHTS assay to identify small molecule agonists of the thyroid stimulating hormone receptor (TSHR) signaling pathway (AID 1224843; calls by dose curve; further: nearly all actives have a fitted effect of over 45% in size)
Method in brief: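 Screening of the Tox21 10K collection used HEK293 cells engineered with TSHR at 800 cells per well. After a 30-min room-temperature compound exposure, HTRF cAMP reagents were added and fluorescence recorded 1 h later.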

[6] = qHTS assay to identify small molecule agonists of the hypoxia (HIF-1) signaling pathway - cell viability counter screen (AID 1224844; calls by dose curve; further: nearly all actives have a fitted effect of over 50% in size)
Method in brief: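 Cells (HRE-bla ME-180, 2,000 per well) sat 5 hrs at 37C, got compound for 17 hrs, were read for CCF4-AM FRET, and were finally lysed with CellTiter-Glo for a 30 min room-temperature luminescence read.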

[7] = qHTS assay to identify small molecule antagonists of the estrogen related receptor signaling pathway with the pleiotropic PPARgamma coactivator (PGC) from Tox21 10K library - cell viability counter screen (AID 1224840; active means well fitted cell-killing curve with a large enough effect in the repeat runs, not every such curve was filed as active; further: nearly all actives have a fitted effect of over 40% in size; further: potency means the concentration at half of the fitted maximal effect)
Method in brief: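 Following seeding of 2,000 PGC/ERR cells/well and 6 hours' incubation, test compounds were delivered in DMSO. The plates then sat 17.5 hours at 37 C before a fluorogenic live-cell protease reagent (CellTiter-Fluor) was read after 30 min.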

[8] = biological target: Nuclear receptor subfamily 1 group I member 3 (Homo sapiens) (UniProt Q14994); assay: qHTS assay to identify small molecule agonists of the constitutive androstane receptor (CAR) signaling pathway (AID 1224839);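 further: HepG2 cells stably carrying human CAR and a CYP2B6 luciferase reporter; series mostly up to about 92 µM; nearly all actives have a fitted effect of over 15% in size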
Method in brief: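 HepG2 cells stably co-transfected with hCAR and a CYP2B6-2.2kb luciferase reporter; compounds at 15 concentrations with 0.75 uM PK11195 present. After 24 hr at 37 C, luciferase read by ONE-Glo luminescence.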

[9] = qHTS assay to identify small molecule antagonists of the estrogen related receptor signaling pathway with the pleiotropic PPARgamma coactivator (PGC) from Tox21 10K library (AID 1224841; call rule not given here; further: actives are mostly falling curves and most rising ones were filed inactive; nearly all actives have a fitted effect of over 50% in size; further: potency means the concentration at half of the fitted maximal effect; on activity, negative = inhibition: series mostly up to about 92 µM)
Method in brief: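 qHTS antagonist format: PGC/ERR cells, 2k/well, compound in DMSO by pin transfer after 6 h attachment, 18 h treatment at 37 C, One-Glo luminescence read at 30 min.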

[10] = qHTS assay to identify small molecule agonists of the estrogen related receptor signaling pathway with the pleiotropic PPARgamma coactivator (PGC) from Tox21 10K library (AID 1224842); further: nearly all actives have a fitted effect of over 15% in size
Method in brief: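 Luminescence from One-Glo (30 min, room temperature) measured after PGC/ERR cells had 18 h at 37 C with pinned compound (23 nL in DMSO). Cells had been seeded at 2,000 per well and pre-incubated 6 h.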
On the % scale 0 is the no-effect control and ±100 the full control effect.

Chain of Nuclear receptor subfamily 1 group I member 3 (Homo sapiens) (Q14994 whole entry, looked up): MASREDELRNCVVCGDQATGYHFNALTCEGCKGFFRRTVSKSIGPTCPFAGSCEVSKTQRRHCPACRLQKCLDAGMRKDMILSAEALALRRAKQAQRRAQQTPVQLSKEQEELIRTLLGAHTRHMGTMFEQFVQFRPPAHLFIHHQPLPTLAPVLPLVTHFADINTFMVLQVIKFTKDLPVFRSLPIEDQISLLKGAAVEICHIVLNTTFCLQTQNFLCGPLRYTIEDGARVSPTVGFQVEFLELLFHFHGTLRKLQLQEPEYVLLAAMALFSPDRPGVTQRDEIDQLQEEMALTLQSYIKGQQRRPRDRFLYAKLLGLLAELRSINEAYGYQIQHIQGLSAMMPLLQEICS
Chain of Luciferin 4-monooxygenase (Photinus pyralis) (P08659 whole entry, looked up): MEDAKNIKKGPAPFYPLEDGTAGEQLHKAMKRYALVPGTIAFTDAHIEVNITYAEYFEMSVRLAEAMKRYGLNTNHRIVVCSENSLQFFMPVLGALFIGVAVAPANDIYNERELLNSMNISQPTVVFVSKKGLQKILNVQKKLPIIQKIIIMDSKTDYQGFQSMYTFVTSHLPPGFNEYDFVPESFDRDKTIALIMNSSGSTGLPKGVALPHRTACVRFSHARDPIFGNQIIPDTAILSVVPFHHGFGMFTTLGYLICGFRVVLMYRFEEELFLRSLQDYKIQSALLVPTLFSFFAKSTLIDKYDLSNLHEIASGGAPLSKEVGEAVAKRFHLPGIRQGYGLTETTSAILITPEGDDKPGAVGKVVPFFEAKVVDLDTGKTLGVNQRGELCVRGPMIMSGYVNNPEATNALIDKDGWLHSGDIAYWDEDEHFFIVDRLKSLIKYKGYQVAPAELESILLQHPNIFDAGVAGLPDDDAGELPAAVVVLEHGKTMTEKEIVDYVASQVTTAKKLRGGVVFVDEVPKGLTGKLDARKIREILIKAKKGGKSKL
Chain of Thyrotropin receptor (Homo sapiens) (P16473 whole entry, looked up): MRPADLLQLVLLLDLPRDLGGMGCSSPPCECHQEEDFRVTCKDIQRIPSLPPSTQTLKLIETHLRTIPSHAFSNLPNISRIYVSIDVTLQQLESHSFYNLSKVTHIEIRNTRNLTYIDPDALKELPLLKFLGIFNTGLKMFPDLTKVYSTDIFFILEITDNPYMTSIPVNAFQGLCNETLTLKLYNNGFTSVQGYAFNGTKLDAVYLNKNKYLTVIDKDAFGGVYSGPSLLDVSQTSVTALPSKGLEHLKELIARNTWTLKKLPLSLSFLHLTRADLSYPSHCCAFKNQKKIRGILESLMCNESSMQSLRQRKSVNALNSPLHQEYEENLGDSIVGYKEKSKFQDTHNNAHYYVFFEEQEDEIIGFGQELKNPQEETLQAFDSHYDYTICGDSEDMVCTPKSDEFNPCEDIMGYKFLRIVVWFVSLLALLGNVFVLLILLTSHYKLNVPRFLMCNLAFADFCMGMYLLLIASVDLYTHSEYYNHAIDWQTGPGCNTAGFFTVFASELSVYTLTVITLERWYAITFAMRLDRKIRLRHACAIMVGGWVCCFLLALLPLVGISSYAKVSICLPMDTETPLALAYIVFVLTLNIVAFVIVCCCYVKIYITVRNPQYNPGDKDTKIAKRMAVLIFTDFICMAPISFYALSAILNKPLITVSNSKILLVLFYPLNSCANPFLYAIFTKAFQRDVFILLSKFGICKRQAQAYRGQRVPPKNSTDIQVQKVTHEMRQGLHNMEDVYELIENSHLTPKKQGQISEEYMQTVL

NCC(=O)O
inactive: activity change, negative = inhibition [1] -0.476% [at 23.6 µM] | viability change, negative = cytotoxic [2] -11.9% [at 19 µM] | activity change, negative = cytotoxicity [3] -8.8% [at 19 µM] | activity, negative = inhibition [4] -5.57% [at 19 µM] | activation [5] -1.56% [at 19 µM] | activity change, negative = cytotoxicity [6] 0.428% [at 15.8 µM]

COC(=O)c1ccc(I)cc1S(=O)(=O)NC(=O)Nc1nc(C)nc(OC)n1
inactive: Potency [1] | Potency [2] | Potency [3] | Potency [4] | Potency [7] | Potency [5] | Potency [6]

CCCCCCCCCCCCCCCCOS(=O)(=O)O
inactive: Potency [1] | Potency [2] | Potency [3] | Potency [8] | Potency [7] | Potency [9] | Potency [10]

CCC(CC)Nc1ccc(C)c(C)c1
inactive: Potency [1] | Potency [2] | Potency [3] | Potency [4] | Potency [7]

CCCCCCCC/C=C\CCCCCCCC(=O)OCC
inactive: Potency [1] | Potency [2] | Potency [3] | Potency [8] | Potency [7] | Potency [9] | Potency [10] | Potency [5] | Potency [6]

CO[C@@H]1[C@H](OC(=O)/C=C/C=C/C=C/C=C/C(=O)O)CC[C@]2(CO2)[C@H]1[C@@]1(C)O[C@@H]1CC=C(C)C
inactive: Potency [1] | Potency [2] | Potency [3] | Potency [8] | Potency [7] | Potency [9] | Potency [10] | Potency [5]

CCOC(=O)COC(=O)c1cc(Oc2ccc(C(F)(F)F)cc2Cl)ccc1[N+](=O)[O-]
inactive: Potency [1] | Potency [2] | Potency [3] | Potency [4] | Potency [7] | Potency [6]

CCCCCCCN
inactive: Potency [1] | Potency [2] | Potency [3] | Potency [4] | Potency [8] | Potency [5] | Potency [6]

CCOc1ccc(O)cc1
inactive: Potency [1] | Potency [2] | Potency [3] | Potency [8] | Potency [7] | Potency [5] | Potency [6]

CCOCC(O)COc1ccc(NC(=O)CC[S+](C)C)cc1 (configuration not stated)
inactive: Potency [1] | Potency [2] | Potency [3] | Potency [4] | Potency [7] | Potency [5] | Potency [6]

C=C1[C@H]2CC[C@@H]3[C@H]2C(C)(C)CCC[C@]13C
inactive: Potency [1] | Potency [2] | Potency [3] | Potency [4] | Potency [8] | Potency [6]

COc1ccc2cccc(CCNC(C)=O)c2c1
inactive: Potency [1] | Potency [2] | Potency [3] | Potency [4] | Potency [7] | Potency [6]

CCOC(=O)c1cccnc1
inactive: Potency [1] | Potency [2] | Potency [3] | Potency [4] | Potency [8] | Potency [5] | Potency [6]

CCN(CC)CCOC(=O)C(c1ccccc1)C1CCCCC1 (configuration not stated)
inactive: Potency [1] | Potency [2] | Potency [3] | Potency [4] | Potency [6]

C=C1C(=C/C=C2\CCC[C@]3(C)[C@@H]([C@H](C)/C=C/[C@@H](O)C4CC4)CC[C@@H]23)C[C@@H](O)C[C@@H]1O
active: Potency [9] 29.8 µM
inactive: Potency [1] | Potency [2] | Potency [3] | Potency [4] | Potency [10] | Potency [6]

O=C(O)CNCC(=O)O
inactive: activity change, negative = inhibition [1] 2.59% [at 10.5 µM] | viability change, negative = cytotoxic [2] 4.87% [at 8.39 µM] | activity change, negative = cytotoxicity [3] 2.11% [at 8.39 µM] | activity, negative = inhibition [4] 15.5% [at 8.39 µM] | activation [8] -0.889% [at 8.39 µM] | activation [5] 4.36% [at 8.39 µM] | activity change, negative = cytotoxicity [6] -0.223% [at 6.97 µM]

CC(C)=CCC/C(C)=C/CC/C(C)=C/CO
inactive: Potency [1] | Potency [2] | Potency [3] | Potency [4] | Potency [7] | Potency [5] | Potency [6]

O=C1c2ccccc2S(=O)(=O)N1CCCCN1CCN(c2ncccn2)CC1
inactive: Potency [1] | Potency [2] | Potency [3] | Potency [8] | Potency [7] | Potency [5] | Potency [6]

Nc1ccc(S(=O)(=O)Nc2ccccc2)cc1
inactive: Potency [1] | Potency [2] | Potency [3] | Potency [4] | Potency [8] | Potency [5] | Potency [6]

Cn1c(=O)cc(Oc2ccc(F)cc2F)c2cnc(NCC(C)(C)O)nc21
active: Potency [9] 34.4 µM
inactive: Potency [1] | Potency [2] | Potency [3] | Potency [4] | Potency [7] | Potency [10] | Potency [6]

CCOC(=O)C(F)(F)F
inactive: Potency [1] | Potency [2] | Potency [3] | Potency [4] | Potency [7] | Potency [5] | Potency [6]

CCCCCCCCCCCC(=O)OC[C@@H](O)[C@H]1OC[C@H](OCCO)[C@H]1OCCO
inactive: Potency [1] | Potency [2] | Potency [3] | Potency [4] | Potency [8] | Potency [5] | Potency [6]

COC(C)(C)CCO
inactive: Potency [1] | Potency [2] | Potency [3] | Potency [8] | Potency [7] | Potency [9] | Potency [10] | Potency [5] | Potency [6]

OC[C@H]1O[C@@H](OCCc2ccc(O)cc2)[C@H](O)[C@@H](O)[C@@H]1O
inactive: Potency [1] | Potency [2] | Potency [3] | Potency [4] | Potency [7] | Potency [9] | Potency [10] | Potency [6]

COc1cccc(N(C)C(=S)Oc2ccc3c(c2)CCCC3)n1
inactive: Potency [1] | Potency [2] | Potency [3] | Potency [7] | Potency [6]

NCC(=O)CCC(=O)O
inactive: Potency [1] | Potency [2] | Potency [3] | Potency [7] | Potency [5] | Potency [6]

CCCCCC[C@@H](O)C/C=C\CCCCCCCC(=O)OC
inactive: Potency [1] | Potency [2] | Potency [3] | Potency [7] | Potency [9] | Potency [10] | Potency [5] | Potency [6]

O=[N+]([O-])c1ccc(NCCO)c(OCCO)c1
active: Potency [2] 43.3 µM | Potency [3] 48.6 µM | Potency [7] 48.6 µM
inactive: Potency [1] | Potency [9] | Potency [10] | Potency [5] | Potency [6]

O=P(O)(OCc1ccccc1)OCc1ccccc1
inactive: Potency [1] | Potency [2] | Potency [3] | Potency [7] | Potency [5] | Potency [6]

c1ccc(-c2ccccn2)nc1
inactive: Potency [1] | Potency [2] | Potency [3] | Potency [7] | Potency [10] | Potency [5] | Potency [6]

O=C(CS)Nc1ccccc1
inactive: Potency [1] | Potency [2] | Potency [3] | Potency [7] | Potency [5] | Potency [6]

CN1CCN(C(c2ccccc2)c2ccccc2)CC1
inactive: Potency [1] | Potency [2] | Potency [3] | Potency [7] | Potency [5] | Potency [6]

COc1cc2c(cc1OC)C(C(C(=O)N(CCc1ccc(OC)c(OC)c1OC)CCc1ccc(OC)c(OC)c1OC)c1ccccc1)=NCC2 (configuration not stated)
inactive: Potency [1] | Potency [2] | Potency [3] | Potency [10] | Potency [5]
active: Potency [9] 23.7 µM

CC(COCCO)OCCO (configuration not stated)
inactive: Potency [1] | Potency [2] | Potency [3] | Potency [7] | Potency [9] | Potency [10] | Potency [5] | Potency [6]

C=C(C)C(=O)OCC
inactive: Potency [1] | Potency [2] | Potency [3] | Potency [7] | Potency [9] | Potency [10] | Potency [5] | Potency [6]

C/C=C/C=C/CO
inactive: Potency [1] | Potency [2] | Potency [3] | Potency [7] | Potency [5] | Potency [6]
